In all, about 320,000 compounds went through this assay and about 7,600 (2.4%) were called active. Another 3% or so got no clear call; they are omitted. Only a selection was taken, and actives are over-represented in it overall. A number with no mark means an inactive call. Calls follow the shape of the dose curve; as a rule, active = well fitted activation curve with a large enough effect; inconclusive = small, poorly fitted or top-dose-only effect; inactive = no such curve, though single readings can be large or run the other way.
Potency is read from the fitted curve at half-maximal effect.

A short description of this assay: qHTS Assay for NPC1 Promoter Activators. Also: nearly all actives have a fitted effect of over 60% in size.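 As to activation: reporter is driven by a mutant NPC1 promoter; % of control where 0% means no effect.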 Particulars: Huh7 NPC1 promoter luciferase reporter, 24 h; series mostly up to 9.22 µM; activation: at the top concentration. The essentials: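 NPC1 promoter–luciferase Huh7 cells; 24 h compound; luminescence.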
Background: qHTS replaces the single test concentration by a dilution series.
With `CCn1c(NC(=O)c2nn(C)cc2Br)nc2ccccc21`, the “activation” value is 0.149%.
In the case of `Cc1ccc(-c2nc(-c3ccncc3)no2)c(C)c1`, the Potency was 3.16 µM (active).
Take `CCS(=O)(=O)Nc1ccc(C(=O)NCCSc2ccccc2)cc1`: the “activation” value was 29.6%.
Still for that read-out and setting: the value for `CCN(CC(=O)Nc1ccccc1C(F)(F)F)C(=O)C1CCN(C(=O)Nc2ccccc2)CC1` was 1.23%; that for `O=C(NCCC1=CCCCC1)c1ccc(Cl)c([N+](=O)[O-])c1` was 1.81%.
On the same count and under the same terms, the figure for `CS(=O)(=O)N1CCN(C(=O)Cc2ccccc2)CC1` is -1.21%; for `CCCCN1C(=O)C(=O)N(CC(=O)Nc2cccc(C(C)=O)c2)C1=O` it is -7.53%.
On the same count and under the same terms, the value for `CN(C(=O)CSc1nnc(-c2n[nH]c3ccccc23)o1)c1ccccc1` was 5.27%.
Consider `c1ccc(-n2ncc3c2ncn2c(C4CCCCC4)nnc32)cc1`, for which the Potency was 3.98 µM (active).
`CCN(C(=O)CSc1nc(N)cc(=O)[nH]1)C1CCS(=O)(=O)C1` (centres undefined): the “activation” value is 0.992%.
Still for that read-out and setting: the figure for `C=CCN1C(=O)C(Cc2cccc(Cl)c2)S/C1=N/N=C/c1ccco1` (centres undefined) is -2.22%; for `CC(C)(C)OC(=O)Nc1ccc([C@@H](NC(=O)OC(C)(C)C)C(=O)OC(C)(C)C)cc1` it is -4.8%.
Take `S=C(NNC(=S)NC1CC2C=CC1C2)NC1CC2C=CC1C2` (centres undefined): the “activation” value was -3.31%.
The same measure, in the same setting: the value for `COc1cc(-c2nnn(CC(=O)NCc3ccccc3)n2)cc(OC)c1OC` was -7.25%.
The same measure, in the same setting: the figure for `O=C(CSc1nnc2n1CCCN2)c1ccccc1` is 24.4%; for `O=C(C[n+]1cc(Br)cc2ccccc21)c1ccc(F)cc1` it is -1.7%.
With `COc1cccc(COc2ccc(N(C)S(=O)(=O)c3ccccc3)cc2)c1`, the “activation” value was -2.05%.
For the molecule `Cc1ccsc1C(=O)OCC(=O)Nc1cccc(F)c1`, the “activation” value was 7.29%.
Regarding `Cc1ccc2cc(/C=N/NC(=O)[C@@H]3CCCN3)c(Cl)nc2c1`, the “activation” value is 0.836%.
Still for that read-out and setting: the figure for `Cn1c(SCC(=O)Nc2nccs2)nnc1-c1cccnc1` is -0.463%.
Still for that read-out and setting: the value for `COc1ccc(OC)c(CN2CCN(C(=O)CNC(=O)c3cc(C)cc(C)c3)CC2)c1` was 3.16%.
Take `Cc1cnc(C(=O)OCC(=O)N2CCc3ccccc32)cn1`: the “activation” value is 9.65%.
On the same count and under the same terms, the value for `O=c1ccc2c(-c3ccccc3S(=O)(=O)O)c3ccc(O)c(O)c3oc-2c1O` was -7.8%.
On the same count and under the same terms, the value for `Cc1ccc(S(=O)(=O)N(CC(=O)Nc2cccc([N+](=O)[O-])c2)Cc2ccc(Cl)cc2)cc1` was -0.0248%; that for `C/C(=N\NC(=O)c1cccnc1)c1ccc(-c2ccccc2)cc1` was 2.31%; that for `COc1cccc(C(=O)Nc2cccnc2)c1OC` was -1.61%.
Same read-out and setting: the value for `Cc1nc(COc2cccc(Cl)c2)sc1C(=O)/C=C/N(C)C` was 18.5%.
With `O=C(Nc1ccc(Cl)cn1)c1ccc2c(c1)OCCO2`, the Potency is 0.501 µM (active).
`CC1CCCN(c2ccc(C(=O)NCCc3ccccc3)cn2)C1` (centres undefined): the Potency was 3.16 µM (active).
Turning to `COCc1nnc(NC(=O)c2ccc3c(c2)OCO3)s1`, the Potency is 2.82 µM (active).
On to `c1csc(-c2nnc(COc3ccc4c(c3)OCO4)o2)c1`, for which the “activation” value was 27.6%.
For `O=C(Nc1cccnc1)c1noc2c1CCCCC2`, the Potency was 2.51 µM (active).
Regarding `CCn1c(=O)c(=O)n(CC)c2cc(N3CCCCC3)c(NC(=O)c3ccc(Cl)cc3)cc21`, the “activation” value was -3.5%.
The same measure, in the same setting: the value for `CC1CC(=O)Nc2ccccc2N1C(=O)COc1ccc2cc(Br)ccc2c1` (centres undefined) was -2.87%.
Same read-out and setting: the figure for `CCOC(=O)N1CCC(NC(=O)c2cnn3ccccc23)CC1` is -0.0909%.
In the case of `CSc1ccc(Cl)c(C(=O)OCC(=O)N2CCNC2=O)c1`, the “activation” value is -0.987%.
Turning to `Cc1cc2nc(C)n(CCCNC(=O)Nc3ccccc3)c2cc1C`, the “activation” value was -3.61%.
On the same count and under the same terms, the figure for `CCOc1ccc(C(C)NC(=O)CN2C(=O)NC3(CCCCC3)C2=O)cc1OCC` (centres undefined) is -3.59%.
Still for that read-out and setting: the figure for `CCCCCN1CC(O)=C(c2nc(-c3ccc(Cl)cc3)cs2)C1=N` is 0.95%.
`COc1ccccc1NC(=O)CSc1nnc(CNC(=O)c2ccccc2F)o1`: the “activation” value is 0.97%.
The same measure, in the same setting: the value for `COc1ccc2nc(NC(=O)[C@@H]3CCCN3C(=O)c3cccs3)sc2c1` was 8.01%.
Same read-out and setting: the value for `CC(C)(C)n1ncc2c(=O)n(Cc3c(Cl)cccc3Br)cnc21` was -3.61%; that for `COc1ccc(CN2CCN(C(=O)c3cc(C4CC4)nn3-c3ccccc3)CC2)cc1F` was 1.51%.
For the molecule `CCCC(=O)Nc1nc2ccc(NC(=O)c3c(F)c(F)c(OC)c(F)c3F)cc2s1`, the “activation” value was -27.8%.
For the molecule `COCCn1c(C)cc(C(=O)CSc2nnc(C3CC3)n2C2CC2)c1C`, the “activation” value was -0.502%.
Same read-out and setting: the figure for `CC(C)(Oc1ccc(Cl)cc1)C(=O)OCC(=O)NCCc1ccc(S(N)(=O)=O)cc1` is -3.7%.
Same read-out and setting: the value for `Cc1ccc(N=C2NC(=O)c3cccc([N+](=O)[O-])c32)cc1` was 2.23%; that for `Cc1cccc(NC(=O)c2cccc(C(=O)Nc3cccc(C)c3C)n2)c1C` was -3.28%.
Consider `CC(=O)Oc1ccc(-c2cccc(C(=O)N3CCCCC3)c2)cc1`, for which the “activation” value was 19%.
Turning to `O=C(Nc1cccc(F)c1)NC1CCCCCCC1`, the Potency was 2.51 µM (active).
With `COc1ccc(OC)c(/C=C/C(=O)OCC(=O)Nc2ccc3c(c2)OCCO3)c1`, the “activation” value was -4.86%.
Consider `CCNc1nc(NCC)nc(N/N=C/c2ccc(O)c(OC)c2)n1`, for which the “activation” value was 0.366%.
With `Cc1cccc(C)c1NC(=O)CNC(=O)c1ccc2c(c1)OCCO2`, the “activation” value was -1.52%.
Same read-out and setting: the figure for `CCN(CC(=O)Nc1ccc(OC)cc1)C(=O)CSCc1ccc(C)cc1` is -3.4%; for `O=C(NCCc1ccccc1)c1ccc2c(c1)N(Cc1ccccc1)CCS2` it is -14.8%.
For the molecule `CC(NC(=O)c1ccc(S(=O)(=O)Nc2ccccc2)cc1)c1ccc(S(N)(=O)=O)cc1` (centres undefined), the “activation” value is 4.89%.
The same measure, in the same setting: the figure for `COC(=O)CSc1nc(C)c2ccc(OC)cc2n1` is -0.564%; for `COc1cc(NC(=O)c2cccs2)ccc1NC(=O)c1ccccc1Cl` it is -1.42%.
On the same count and under the same terms, the figure for `Cc1ccc(NC(=O)Cc2nc(COC(=O)C(C)NS(=O)(=O)c3ccc(C)cc3)cs2)cc1` (centres undefined) is 4.04%; for `CC(=O)c1ccc(NC(=O)c2ccc3c(Cl)c4c(nc3c2)CCCC4)cc1` it is -3.17%.
On the same count and under the same terms, the value for `CSc1ncccc1C(=O)NC1CCCCCC1` was -4.31%; that for `CCC(C)N(C)C1CCN(C(=S)Nc2ccc(OC)cc2)CC1` (centres undefined) was 3.73%.
For the molecule `Cc1ccnc(Nc2nc3ccccc3s2)n1`, the Potency was 3.55 µM (active).
`Nc1ccc2nn(-c3ccc(Cl)cc3)nc2c1`: the Potency is 0.447 µM (active).
For `CN1C(=O)/C(=C/C=C2\SCCN2C)OC1=S`, the Potency was 3.98 µM (active).
Regarding `Nc1[nH][nH]c(=O)c1N=Nc1ccc2c(c1)OCO2`, the Potency was 2.82 µM (active).
As for `COc1ccc(Cl)cc1NC(=O)CN(C)C(=O)c1cc(-c2cccs2)nn1-c1ccccc1`, the “activation” value is 0.628%.
Turning to `COC(=O)[C@@H]1CCCN1C(=O)c1cc(COc2cccc3cccnc23)on1`, the “activation” value is -2.83%.
With `COc1ccc(S(=O)(=O)Nc2cc(C)on2)cc1NC(C)=O`, the “activation” value was -2.61%.
Still for that read-out and setting: the figure for `Cc1ccc(S(=O)(=O)N2CC(O)C[C@H]2C(=O)OCC(=O)Nc2ccc(N3CCOCC3)cc2)cc1C` (some centres undefined) is -1.79%.
`O=C(Nc1cccnc1)c1cccc(S(=O)(=O)N2CCCC2)c1`: the “activation” value is -5.6%.
On to `O=C(NCc1cccnc1)c1nc(-c2cccs2)no1`, for which the “activation” value was 10%.
Turning to `C=C(C)CNc1cc(S(=O)(=O)N2CCOCC2)ccc1Oc1ccccc1`, the “activation” value was 1.3%.
For the molecule `CC(C)(C)NC(=O)CSC(=Nc1ccccc1F)NC#N`, the Potency was 3.98 µM (active).
As for `Cc1ccnc(NC(=O)c2ccc(NC(=O)c3ccco3)cc2)c1`, the Potency was 3.98 µM (active).
`Cc1c(C)c(C)c(S(=O)(=O)N2CCC3(CC2)OCCO3)c(C)c1C`: the “activation” value is -1.45%.
Still for that read-out and setting: the value for `CCOc1ccc2nc(NC(=O)c3cc([N+](=O)[O-])ccc3N3CCOCC3)sc2c1` was -6.13%.
On the same count and under the same terms, the value for `CC(C)CC(=O)NC(=S)NCc1ccccc1` was -1.14%.
With `Cc1cc(N/C=C\C(=O)c2ccc(Cl)c(Cl)c2)no1`, the Potency is 2.51 µM (active).
For `Cc1ccc(-n2c(C)cc(C(=O)CN3C(=O)C(=O)N(C4CCCC4)C3=O)c2C)cc1`, the “activation” value was 1.5%.
With `O=C(Nc1cc(C(F)(F)F)ccc1Cl)c1cc2nc3c(c(C(F)(F)F)n2n1)CCCC3`, the Potency is 3.16 µM (active).
As for `c1csc(-c2nc(-c3ccncc3)no2)c1`, the Potency is 3.16 µM (active).
For `CN(Cc1ccccc1)C(=O)CSc1nc2ccccc2[nH]1`, the “activation” value is 7.29%.
As for `O=C(Nc1ccc2c(c1)OCO2)C1CC(c2c(F)cccc2Cl)=NO1` (centres undefined), the Potency is 3.98 µM (active).
With `O=C(COc1ccccc1Cl)N1N=C(c2cccs2)CC1c1ccco1` (centres undefined), the “activation” value was 9.28%.
The same measure, in the same setting: the figure for `CCN(CC(=O)Nc1c(F)cccc1F)C(=O)c1cnc(C)cn1` is -3%.
Turning to `COc1ccc(C(=O)NCC2CCCCC2)cc1S(=O)(=O)N1CCCC1`, the “activation” value is -5.34%.
Still for that read-out and setting: the figure for `O=C(O[C@H]1[C@H](Cc2ccccc2)NS(=O)(=O)[C@H]2C[C@@H]3C=C[C@]12O3)c1ccc([N+](=O)[O-])cc1` is -3.6%; for `c1ccc2cc(CCCc3cc4ccccc4cn3)ncc2c1` it is -0.127%; for `Cc1ccc(S(=O)(=O)NCCNC(C)c2ccc(Br)cc2)cc1` (centres undefined) it is -5.06%.
Turning to `O=C(Nc1ccc(O)cc1)c1ccc(NC(=O)c2ccco2)cc1`, the “activation” value is 23.2%.
The same measure, in the same setting: the figure for `N/C(=N\OC(=O)c1cc(-c2ccccc2)nc2ccccc12)c1ccncc1` is 3.57%; for `O=C(C1Cc2ccccc2CN1C(=O)c1ccco1)N1CCN(c2ccccc2)CC1` (centres undefined) it is -0.773%; for `O=c1c2ccccc2c(-c2ccc(F)cc2)nn1-c1ccc(C(F)(F)F)cc1` it is -4.99%.
The same measure, in the same setting: the figure for `Cc1c(C(=O)NNC(=O)c2ccncc2)oc2ccccc12` is 9.11%.
`O=C(/C=C/c1ccccc1)Nc1nnc(SCC(=O)c2ccc3ccccc3c2)s1`: the “activation” value is -0.211%.
In the case of `Cc1[nH]n(C)c(=O)c1C(=O)c1c(-c2c(Cl)cccc2Cl)noc1C`, the “activation” value is 10.9%.
Consider `O=C(N/N=C/c1ccc([N+](=O)[O-])cc1)c1c[nH]c2ccccc12`, for which the “activation” value was 26.5%.
Same read-out and setting: the figure for `CCOc1ccc(Nc2nc(Cl)nc(N3CCN(c4ccc(OC)cc4)CC3)n2)cc1` is -1.01%.
For `CSc1nc2ccc(NC(=O)c3c(F)cccc3F)cc2s1`, the Potency is 2.51 µM (active).
As to `COC(=O)Cc1ccc(OC(=O)C2CCN(S(=O)(=O)c3ccc(OC)c(OC)c3)CC2)cc1`, the “activation” value is -0.239%.
With `COc1ccc(OCc2cccc(C(=O)N3CCCC3)c2)cc1`, the Potency was 0.447 µM (active).
`CCC(=O)N1CCCc2ccccc21`: the “activation” value was 0.602%.
The same measure, in the same setting: the figure for `COc1ccccc1C(=O)NCCC(=O)N(C)Cc1cccnc1` is -1.29%.
